Screening data deposited in PubChem by National Center for Advancing Translational Sciences (NCATS).
HPGD inh: inhibitors of human 15-hydroxyprostaglandin dehydrogenase (HPGD); purified HPGD, NADH fluorescence kinetic, PGE2 substrate; 4.3% of 150,000 active; Potency, µM, most hits filed as inhibitors; AID 894; P15428
Target sequence (P15428 whole entry, looked up): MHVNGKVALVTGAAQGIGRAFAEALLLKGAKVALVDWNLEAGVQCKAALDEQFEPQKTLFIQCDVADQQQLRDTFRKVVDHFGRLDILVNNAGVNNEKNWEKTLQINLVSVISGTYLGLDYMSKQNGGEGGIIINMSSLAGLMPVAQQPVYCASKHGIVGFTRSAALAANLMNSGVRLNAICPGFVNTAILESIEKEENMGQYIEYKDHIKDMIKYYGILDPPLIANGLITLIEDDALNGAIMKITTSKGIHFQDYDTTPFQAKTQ
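20 nM HPGD preincubated 15 min at room temperature with compound in 50 mM Tris-HCl pH 8, 0.01% Tween 20. Started with 1 mM NAD+ and 30 uM prostaglandin E2; NADH fluorescence (360/450 nm) read 5 times over 30-s intervals, last minus first.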
12-hLO inh: inhibitors of human 12-lipoxygenase (ALOX12); P18054; 0.12% of 150,000 active; purified 12-hLO, xylenol orange hydroperoxide absorbance; Potency, µM (highest dose often 57.1 µM), usual class: inhibitors; active = well fitted inhibition curve with a large enough effect; inconclusive = small, poorly fitted or top-dose-only effect; also: nearly all actives have a fitted effect of over 55% in size
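Lipoxygenase turnover measured by absorbance at 573 and 405 nm after Fe-XO development. Human 12hLO 150 nM, arachidonate 40 uM, pH 7.0 Hepes buffer with detergent; 15 min compound preincubation, 30 min reaction.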
PNC inhibitor: perinucleolar compartment assembly inhibition. PC3M PTB-GFP, PNC prevalence imaging, 16 h; stronger effect = lower value. activity change (PNC), negative = inhibition, % at 10 µM. 3.1% of 140,000 active;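 active = readout at or below -70, meaning at least 70% loss of cells showing the perinucleolar compartment, a nuclear body marking cancer cells; inconclusive = readout between -30 and a set limit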
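PC3M cells stably expressing PTB-GFP, 750–1000 cells/well, treated 16 h at 37 °C with compound (23 nl of library stock), in duplicate. After paraformaldehyde fixation and Hoechst stain, imaged at 20x; PNC prevalence scored by image analysis.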
Lamin A splicing: changes lamin A minigene splicing in HeLa cells | HeLa LMNA splicing GFP/RFP minigene ratio, 48 h | Potency, µM (highest dose often 46.1 µM), hits mostly inhibitors | 0.01% of 200,000 active; active = well fitted inhibition curve with a large enough effect in the signal ratio, with a control signal flat, not every such curve was filed as active; inconclusive = small, poorly fitted or top-dose-only effect, or effect the other way, or a change in a side signal; the % refers to the signal ratio
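Read-out is the ratio of GFP to DsRed2 object intensity, acquired by 488 nm laser-scanning cytometry on HeLa lamin A-EGFP minigene reporter cells. Compound incubation 48 hrs at 37 °C in Opti-MEM with 2% FBS; DMSO 0.5% final.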
ALDH1A1 block: blocks purified human ALDH1A1 activity; 7.3% of 220,000 active; P00352; Purified ALDH1A1, NADH fluorescence, propionaldehyde substrate; AID 1030; Potency, µM (series often up to 75.3 µM), usual class: inhibitors
Large screens that a line does not name were inactive. This is a sample that favours compounds with a hit; in the whole collection about 10% have one here. Unless noted, calls follow the shape of the dose curve; as a rule, active = well fitted inhibition curve with a large enough effect (not every such curve was filed as active); inconclusive = small, poorly fitted or top-dose-only effect, or another doubt; inactive = no such curve, though single readings can be large or run the other way.

Cc1ccc(NC(=O)Cn2cnc3c(nnn3Cc3ccc(F)cc3)c2=O)cc1	none (no result: HPGD inh, 12-hLO inh, PNC inhibitor)
COc1ccc(COc2ccsc2C(=O)Nc2ccc(Cl)cc2)cc1	PNC inhibitor -86, Lamin A splicing inconclusive
O=C(CN1CCN(Cc2ccc(Cl)cc2)CC1)N/N=C/C=C/c1ccccc1[N+](=O)[O-]	Lamin A splicing inconclusive, ALDH1A1 block inconclusive
CC1CCCN(c2nc3c(c(=O)[nH]c(=O)n3C)n2Cc2ccccc2Cl)C1 (stereo not drawn)	PNC inhibitor -87.3, ALDH1A1 block 10µM
CN(C(=O)c1cnc(N2CCOCC2)c2ccccc12)c1ccccc1F	none (no result: HPGD inh, 12-hLO inh, PNC inhibitor, ALDH1A1 block)
O=C(O)c1ccccc1-c1c2ccc(=O)cc-2oc2cc(O)ccc12	HPGD inh inconclusive, Lamin A splicing inconclusive (no result: PNC inhibitor)
CCC1CCCCN1C(=O)CSc1nnc(-c2ccco2)o1 (stereo not drawn)	ALDH1A1 block 20µM
CCOC(=O)CN(Cc1ccccc1)S(=O)(=O)c1ccc(NC(C)=O)cc1	PNC inhibitor inconclusive, Lamin A splicing inconclusive, ALDH1A1 block 5.6µM
Cc1cc(C)cc(NC(=O)Cn2cc3c(n2)CCCCC3)c1	HPGD inh 20µM
CCOC(=O)C1=C(O)/C(=C\c2cccc(OC)c2)N=C1C	PNC inhibitor inconclusive
O=c1c2c(-c3ccccc3)csc2ncn1/N=C/c1cccc([N+](=O)[O-])c1O	Lamin A splicing inconclusive (no result: HPGD inh, 12-hLO inh, PNC inhibitor)
COc1ccc(-c2nnc(SCC(=O)Nc3sc4c(c3C#N)CCCC4)n2-c2ccccc2)cc1	PNC inhibitor -86, ALDH1A1 block inconclusive
O=C(O)C=C1CCN(c2ncc(C(F)(F)F)cc2Cl)CC1	none
Cc1c(Cl)cccc1NC(=O)CSc1nc2ncccc2o1	none (no result: HPGD inh, 12-hLO inh, PNC inhibitor, ALDH1A1 block)
O=C(Cc1ccccc1)N1CCC(c2ccccc2)C1 (stereo not drawn)	ALDH1A1 block 25µM (no result: HPGD inh, 12-hLO inh, PNC inhibitor, Lamin A splicing)
O=C(Nc1ccccc1)C(Cc1ccccc1)N1Cc2ccccc2C1=O (stereo not drawn)	none (no result: HPGD inh, 12-hLO inh, PNC inhibitor, ALDH1A1 block)
C[C@@H]1C[C@@H]2[C@H]3CCC4=CC(=O)C=C[C@]4(C)[C@]3(Cl)[C@@H](O)C[C@@]2(C)[C@@]1(O)C(=O)CO	none (no result: HPGD inh, PNC inhibitor, Lamin A splicing, ALDH1A1 block)
O=[N+]([O-])c1ccc(N2CCOCC2)cc1N1CCCCC1	ALDH1A1 block 5.6µM (no result: HPGD inh, 12-hLO inh, PNC inhibitor)
O=C(CCCc1ccccn1)c1ccccc1	none (no result: PNC inhibitor, Lamin A splicing)
COc1ccc(/C=N\NC(=O)c2cccc([N+](=O)[O-])c2)cc1Cn1cc([N+](=O)[O-])cn1	ALDH1A1 block 20µM (no result: HPGD inh, 12-hLO inh, PNC inhibitor)
CSc1oc(-c2ccc(F)cc2)nc1S(=O)(=O)c1ccccc1	HPGD inh inconclusive, ALDH1A1 block 28µM
Cc1cc(C)c2nc3s/c(=C/c4ccccc4)c(=O)n3c2c1	HPGD inh 5.01µM, PNC inhibitor inconclusive, ALDH1A1 block 3.16µM
O=C(c1cn(-c2ccccc2)nc1-c1cccs1)N1CCOCC1	none
Cn1c(=O)[nH]c(=O)c2c1nc(Br)n2Cc1ccccc1F	ALDH1A1 block inconclusive
C[C@@H]1C=C[C@](Cc2ccccc2)(C(=O)NCCCNc2ncc(C(F)(F)F)cc2Cl)N1C(=O)c1ccccc1	ALDH1A1 block inconclusive (no result: PNC inhibitor, Lamin A splicing)
Cc1ccc2nc(NC(=O)C3CCCN3C(=O)OC(C)(C)C)sc2c1 (stereo not drawn)	none (no result: HPGD inh, 12-hLO inh, PNC inhibitor, Lamin A splicing)
COCCn1nnnc1C(c1cc2cccc(C)c2[nH]c1=O)N1CCN(c2ccccc2F)CC1 (stereo not drawn)	ALDH1A1 block 16µM
N#CC1=C(N)SC(N)=C(C#N)C1C1C=CCCC1 (stereo not drawn)	ALDH1A1 block 22µM
CCCN(CCC)S(=O)(=O)c1ccc2c(c1)N(CC(=O)NC(C)c1ccccc1)C(=O)CS2 (stereo not drawn)	none (no result: HPGD inh, 12-hLO inh, PNC inhibitor, ALDH1A1 block)
COc1cccc2oc(-c3ccccc3)cc(=O)c12	HPGD inh inconclusive, ALDH1A1 block inconclusive (no result: PNC inhibitor, Lamin A splicing)
CN(Cc1ccccc1)C(=O)c1ccc(CSc2nc3cccnc3n2Cc2ccccc2)cc1	none (no result: HPGD inh, 12-hLO inh, PNC inhibitor, ALDH1A1 block)
Cc1nc2sc3c(c2c2nnc(SCC(=O)NCc4ccco4)n12)CCCC3	HPGD inh 28µM, ALDH1A1 block 14µM
O=c1nc(/C=C/c2cc([N+](=O)[O-])ccc2Cl)cc(C(F)(F)F)[nH]1	HPGD inh 3.2µM, Lamin A splicing inconclusive, ALDH1A1 block inconclusive
O=C(c1nc2ccc([N+](=O)[O-])cc2[nH]c1=O)[C@@H](O)c1ccc2c(c1)OCO2	none (no result: PNC inhibitor, Lamin A splicing)
O=C(NCC1OCCc2ccccc21)c1ccco1 (stereo not drawn)	ALDH1A1 block 7.9µM
Cc1ccc(/C=C/C(=O)N2CCN(S(=O)(=O)c3ccc(C)c(C)c3)CC2)o1	HPGD inh 22.4µM, PNC inhibitor inconclusive, Lamin A splicing inconclusive, ALDH1A1 block 3.55µM
COc1cc2c(cc1OC)CN(CC(=O)Nc1cccc(C)c1)CC2	none
